Data on 22 molecules can be found in PubChem BioAssay (NCI).

The panel holds about 83,000 compounds, 20% with a hit somewhere; the sample as a whole holds those more often.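 Cells were grown in 96-well plates and exposed to the test compound at a single concentration for 48 hours; results are reported as percent growth, with values below 10 considered active.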 Values without a mark were called inactive. The source made the active and inactive calls.

Among the test systems are BT-549 breast; MDA-MB-435 melanoma; SW-620 colon; MCF7 breast; HCT-116 colon; HCC-2998 colon; KM12 colon.
Holding throughout (assay): NCI-60 one-dose screen, 48 h (100 = growth as untreated, 0 = no growth, -100 = all killed)
What all share (settings): 10 µM unless noted

For the molecule `O=C1NN(c2ccccc2)C(c2ccc3c(c2)OCO3)N2CCC[C@@H]12` (some centres undefined), the growth in the test with BT-549 breast was 114%; in the test on MDA-MB-435 melanoma, 105%; in the test on SW-620 colon it was 105%; in the test on MCF7 breast, 87.5%; with HCT-116 colon, 94.3%; with HCC-2998 colon it was 82.2%. In the test on KM12 colon, the growth is 98.8%.

Take `N#CCNc1ccc(C(=O)O)cc1`: the growth with BT-549 breast was 106%; in the test with MDA-MB-435 melanoma, 101%; in the test with SW-620 colon, 103%; in the test on MCF7 breast, 98.9%; in the test on HCT-116 colon, 103%; with HCC-2998 colon it was 104%. The growth with KM12 colon was 105%.

Take `CSc1nc(-c2ccc(F)cc2)c(C#N)c(N2CCOCC2)n1`: the growth was 95.3% in the test on BT-549 breast; 105% in the test with MDA-MB-435 melanoma; 97.5% in the test on SW-620 colon; 90.4% in the test on MCF7 breast; 96.6% with HCT-116 colon; 101% in the test on HCC-2998 colon. The growth in the test on KM12 colon is 101%.

In the case of `CC1CCN(CCCCCOc2ccc3oc4ccccc4c(=O)c3c2)CC1`, the growth is 80.3% in the test on BT-549 breast; 79.9% with MDA-MB-435 melanoma; 81.7% with SW-620 colon; 68.3% in the test on MCF7 breast; 52.7% in the test on HCT-116 colon; 79.5% in the test on HCC-2998 colon. Also, the growth in the test with KM12 colon is 69.9%.

As for `CN(C)CCCn1c2c(c3cc(-c4ccco4)ccc3c1=O)C(=O)c1ccccc1-2`, the growth was 83.9% in the test on BT-549 breast; 66.6% in the test with MDA-MB-435 melanoma; 30.2% in the test on SW-620 colon; -21.6% (active) with MCF7 breast; 26.6% with HCT-116 colon; 71.7% in the test on HCC-2998 colon. Further, in the test with KM12 colon, the growth is 44.4%.

For the molecule `COC(=O)/C=C/c1cc(OC)c2c(c1)[C@@H](C(=O)OC)[C@H](c1ccc(OC)c(OC)c1)O2`, the growth was 36.7% with BT-549 breast; -42.3% (active) in the test with MDA-MB-435 melanoma; 30.4% in the test with SW-620 colon; 19.6% with MCF7 breast; 15.9% in the test on HCT-116 colon; 59.5% with HCC-2998 colon. The growth in the test on KM12 colon is 27.6%.

As to `Cn1c2ccccc2c2c(OC(=O)c3ccccc3)c3c(nc21)-c1ccccc1C3`, the growth in the test on BT-549 breast was 94%; with MDA-MB-435 melanoma, 104%; with SW-620 colon, 105%; in the test on MCF7 breast, 72.7%; in the test with HCT-116 colon, 95.9%; in the test on HCC-2998 colon, 106%. Moreover, in the test with KM12 colon, the growth was 96.7%.

As for `C=C(C)[C@@H]1CC[C@]2(C(=O)O)CC[C@]3(C)[C@H](CC[C@@H]4[C@@]5(C)C[C@@H](CC#Cc6ccc(Cl)cc6)C(=O)C(C)(C)[C@@H]5CC[C@]43C)[C@@H]12`, the growth was 46.5% with BT-549 breast; 46.6% with MDA-MB-435 melanoma; 41.3% in the test with SW-620 colon; 36.3% with MCF7 breast; 22% with HCT-116 colon; 50.3% in the test with HCC-2998 colon. Also, the growth with KM12 colon is 26.3%.

Turning to `CSc1nc(-c2ccco2)c2c(N)[nH]nc2n1`, the growth in the test with BT-549 breast was 102%; with MDA-MB-435 melanoma, 115%; in the test with SW-620 colon, 111%; in the test on MCF7 breast, 94.2%; in the test with HCT-116 colon, 84.1%; in the test with HCC-2998 colon, 111%. In the test with KM12 colon, the growth is 44.1%.

For `COc1ccc(-c2[nH]c3ccccc3c2C=C(C#N)C#N)cc1`, the growth in the test with BT-549 breast was 45.9%; in the test on MDA-MB-435 melanoma, -34.6% (active); in the test with SW-620 colon, 20.5%; in the test on MCF7 breast, 11.4%; with HCT-116 colon, 4.01% (active); in the test on HCC-2998 colon, -39.2% (active). Moreover, the growth in the test with KM12 colon is 3.41% (active).

With `CCO/C=N/S(=O)(=O)c1cc2c(cc1Cl)NC=NS2(=O)=O`, the growth was 101% in the test on BT-549 breast; 97.5% in the test with MDA-MB-435 melanoma; 94.9% in the test with SW-620 colon; 96.2% with MCF7 breast; 103% in the test on HCT-116 colon; 102% with HCC-2998 colon. Moreover, in the test with KM12 colon, the growth is 107%.

`C#CCN(CCCOc1ccc(Cl)cc1Cl)CCCSC(=O)CCCCCN1/C(=C\C=C2/CCCC(/C=C/C3=[N+](CCCCCC(=O)[O-])c4ccccc4C3(C)C)=C2Cl)C(C)(C)c2ccccc21`: the growth with BT-549 breast was -34.2% (active); in the test with MDA-MB-435 melanoma, -60.1% (active); in the test with SW-620 colon, 3.31% (active); in the test with MCF7 breast, 6.92% (active); in the test on HCT-116 colon, 9.39% (active); with HCC-2998 colon, 40.3%. The growth with KM12 colon is 6.88% (active).

Take `COc1cc(C)ccc1Oc1nc(Nc2ccc(N3CCOCC3)cc2)ncc1N=Cc1cc(C(F)(F)F)cc(C(F)(F)F)c1`: the growth is 89.4% in the test with BT-549 breast; 65.1% with MDA-MB-435 melanoma; 80.5% with SW-620 colon; 46.4% with MCF7 breast; 47.6% in the test on HCT-116 colon; 91.6% with HCC-2998 colon. Moreover, the growth with KM12 colon was 55.3%.

Consider `CC(C)(C)c1ccc(O)c(Cc2cc(C(C)(C)C)ccc2O)c1`, for which the growth is 113% with BT-549 breast; 107% with MDA-MB-435 melanoma; 105% in the test with SW-620 colon; 72.5% in the test on MCF7 breast; 88.6% with HCT-116 colon; 103% in the test with HCC-2998 colon. Further, in the test with KM12 colon, the growth is 100%.

`C=C(C)[C@@H]1CC[C@]2(C(=O)N=C=S)CC[C@]3(C)[C@H](CC[C@@H]4[C@@]5(C)CCC(=O)C(C)(C)[C@@H]5CC[C@]43C)[C@@H]12`: the growth with BT-549 breast was 47.3%; with MDA-MB-435 melanoma, 47.1%; in the test on SW-620 colon, 28.8%; in the test on MCF7 breast, 16.4%; in the test on HCT-116 colon, 13.8%; in the test on HCC-2998 colon, 43.3%. Also, in the test with KM12 colon, the growth is 21.2%.

Consider `CC(C)C1=C[C@@]23CC[C@H]4[C@](C)(COCCC#N)CCC[C@]4(C)[C@H]2C[C@@H]1[C@@H]1[C@H]3[C@@H](OCCC#N)CC[C@@H]1OCCC#N`, for which the growth in the test on BT-549 breast is 39.4%; with MDA-MB-435 melanoma it was 40.1%; with SW-620 colon it was 47.4%; in the test with MCF7 breast, 9.61% (active); in the test with HCT-116 colon, 24.6%; in the test with HCC-2998 colon, 44.4%. In addition, the growth in the test with KM12 colon was 32.7%.

`Nn1c(SCC(=O)Nc2ccc(Cl)cc2)nnc1-c1cc(F)c(Cl)cc1Cl`: the growth is 114% in the test with BT-549 breast; 97.3% with MDA-MB-435 melanoma; 92% in the test with SW-620 colon; 72.3% in the test on MCF7 breast; 83.1% in the test with HCT-116 colon; 93.2% in the test with HCC-2998 colon. Besides, the growth with KM12 colon is 72.8%.

As to `COc1ccc2[nH]c(-c3ccccc3)c(C=C(C#N)C#N)c2c1`, the growth in the test with BT-549 breast is 4.38% (active); with MDA-MB-435 melanoma, -55.1% (active); in the test with SW-620 colon, 25.1%; in the test with MCF7 breast, 17.1%; in the test on HCT-116 colon, 23.5%; in the test with HCC-2998 colon, 49.3%. The growth in the test on KM12 colon was 18.6%.

As for `COc1c(O)cc2oc3cc(O[C@@H]4OC(C)[C@@H](O)[C@H](O)C4O)c(CC=C(C)C)c(O)c3c(=O)c2c1CC=C(C)C` (some centres undefined), the growth was 99.3% in the test on BT-549 breast; 97.9% with MDA-MB-435 melanoma; 101% with SW-620 colon; 76% in the test on MCF7 breast; 94.1% with HCT-116 colon; 94.8% with HCC-2998 colon. In the test on KM12 colon, the growth is 87.8%.

`C=C1C(=O)O[C@H]2[C@H]1CC/C(COC(=O)c1cccnc1N)=C\CC[C@@]1(C)O[C@@H]21`: the growth in the test with BT-549 breast was -37.2% (active); in the test with MDA-MB-435 melanoma, -4.17% (active); in the test on SW-620 colon, 4.05% (active); in the test on MCF7 breast it was 7.98% (active); in the test with HCT-116 colon it was 3.94% (active); in the test on HCC-2998 colon, 35.3%. The growth in the test with KM12 colon was 13.4%.

Turning to `c1cc(CNC23CC4CC(CC(C4)C2)C3)cc(C[N+](Cc2cccc(CNC34CC5CC(CC(C5)C3)C4)c2)(Cc2cccc(CNC34CC5CC(CC(C5)C3)C4)c2)Cc2cccc(CNC34CC5CC(CC(C5)C3)C4)c2)c1` (centres undefined), the growth in the test with BT-549 breast is 24.5% [42 µM]; in the test with MDA-MB-435 melanoma, 11.3% [42 µM]; in the test with SW-620 colon, 20.6% [42 µM]; in the test on MCF7 breast, 2.14% [42 µM] (active); in the test with HCT-116 colon, -3.55% [42 µM] (active); in the test on HCC-2998 colon, 34.3% [42 µM]. The growth with KM12 colon was 25.8% [42 µM].

For `CC(=O)c1cc2c(N)c(C(=O)Nc3ccccn3)sc2nc1C`, the growth in the test with BT-549 breast was 98.6%; with MDA-MB-435 melanoma, 5.72% (active); in the test on SW-620 colon it was 96.9%; in the test on MCF7 breast, 73.2%; in the test with HCT-116 colon, 93.3%; with HCC-2998 colon, 84.6%. The growth with KM12 colon was 89.3%.
